Among the data in PubChem BioAssay are composite z-score and z-score values, retold here.

The source made the active and inactive calls.

Assay [1] is described as follows: anti-His antibody binders, primary screen, artefact control for SMM control protein annotation, biochemical, small-molecule microarray, 635 nm fluorescence (AID 1128).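 Further: score merges feature fluorescence with signal-to-noise for each printed compound spot.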 The note with it: anti-His Alexa647 antibody binding, higher = more signal.
Assay [2] deals with Human papillomavirus type 1a E7 protein (residues 1-88). Kind of assay: HPV1a E7 small-molecule binders, primary screen, biochemical, small-molecule microarray, residues 1-88, 635 nm (AID 1129). Conditions: small-molecule microarray binding, fluorescence 635 nm; higher = more signal.
Assay [3] addresses Focal adhesion kinase 1 (Homo sapiens) (UniProt Q05397). Description: small-molecule microarray binders of FAK, primary screen, biochemical, 635/667 nm fluorescence, BSA, DTT (AID 1130).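 Further: composite of spot emission at 667 nm and signal to noise over triplicate slides.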 Conditions: PTK2 binding, 635 nm fluorescence, higher = more signal.
In assay [4] the test system is Fibrinogen (Alexa647-labelled). Description: fibrinogen binders on compound microarrays, profiling panel, artefact control for SMM control-protein annotation, biochemical, small-molecule microarray, 635/667 nm fluorescence (AID 1131).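 Further: z-score merges 667 nm fluorescence with per-spot signal-to-noise over triplicate slides.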 Conditions: fibrinogen-A647 binding fluorescence, higher = more signal.
The target of assay [5] is Follistatin (Homo sapiens) (UniProt P19883). Description: follistatin binders on small-molecule microarrays, primary screen, biochemical, small-molecule microarray, 635/667 nm fluorescence (AID 1132). The note with it: FST binding, 635 nm fluorescence, higher = more signal.
Assay [6] concerns the target Fibroblast growth factor 2 (Homo sapiens) (UniProt P09038). Kind of assay: FGF2 binders on small-molecule microarrays, primary screen, biochemical, small-molecule microarray, 635/667 nm fluorescence (AID 1133). Conditions: small-molecule microarray binding, FGF2, fluorescence 635/667; higher = more signal.
The nature of assay [7]: mitochondrial membrane potential change in A549 cells, profiling panel, cell-based, JC-1 fluorescence, basal, 24 h, 100 nL (AID 1138).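 Further: A549 lung adenocarcinoma cells under basal conditions with no added stimulus; test concentration not given here.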 The note with it: higher = more signal.
The test system of assay [8] is Lefty1. Kind of assay: Lefty1 binders on small-molecule microarrays, primary screen, biochemical, small-molecule microarray, 635/667 nm fluorescence (AID 1139). Conditions: small-molecule microarray binding, fluorescence 635/667; higher = more signal.
Assay [9] has as its system wheat germ agglutinin (Triticum aestivum), Alexa647-labelled. Kind of assay: wheat germ agglutinin binders on compound microarrays, profiling panel, artefact control for SMM control-protein annotation, biochemical, small-molecule microarray, 635/667 nm fluorescence (AID 1140).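 Further: score merges 667 nm feature emission with signal to noise over triplicate slides.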 Conditions: WGA-A647 binding, 635 nm fluorescence, higher = more signal.
Assay [10] addresses Luciferin 4-monooxygenase (Photinus pyralis) (UniProt P08659). Description: firefly luciferase enzyme inhibitors, primary screen, biochemical, luminescence, purified enzyme, 2006 set (AID 1141).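 Further: cell-free assay with purified firefly luciferase at 100 ng per well in PBS; test concentration not given here.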 The note with it: SteadyGlo luminescence, 30 min, higher = more signal, called active from +8 up or from −8 down.

Follistatin (Homo sapiens), sequence (P19883 whole entry, looked up): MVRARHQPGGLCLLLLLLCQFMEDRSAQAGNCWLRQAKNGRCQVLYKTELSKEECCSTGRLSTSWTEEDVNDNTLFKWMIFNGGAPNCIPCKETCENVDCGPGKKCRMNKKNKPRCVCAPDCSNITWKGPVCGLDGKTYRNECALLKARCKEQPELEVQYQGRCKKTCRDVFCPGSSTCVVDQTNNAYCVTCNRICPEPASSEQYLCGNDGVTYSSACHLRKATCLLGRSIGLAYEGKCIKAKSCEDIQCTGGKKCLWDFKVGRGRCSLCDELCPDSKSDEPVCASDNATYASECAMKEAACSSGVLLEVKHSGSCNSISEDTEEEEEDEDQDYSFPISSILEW
Luciferin 4-monooxygenase (Photinus pyralis), sequence (P08659 whole entry, looked up): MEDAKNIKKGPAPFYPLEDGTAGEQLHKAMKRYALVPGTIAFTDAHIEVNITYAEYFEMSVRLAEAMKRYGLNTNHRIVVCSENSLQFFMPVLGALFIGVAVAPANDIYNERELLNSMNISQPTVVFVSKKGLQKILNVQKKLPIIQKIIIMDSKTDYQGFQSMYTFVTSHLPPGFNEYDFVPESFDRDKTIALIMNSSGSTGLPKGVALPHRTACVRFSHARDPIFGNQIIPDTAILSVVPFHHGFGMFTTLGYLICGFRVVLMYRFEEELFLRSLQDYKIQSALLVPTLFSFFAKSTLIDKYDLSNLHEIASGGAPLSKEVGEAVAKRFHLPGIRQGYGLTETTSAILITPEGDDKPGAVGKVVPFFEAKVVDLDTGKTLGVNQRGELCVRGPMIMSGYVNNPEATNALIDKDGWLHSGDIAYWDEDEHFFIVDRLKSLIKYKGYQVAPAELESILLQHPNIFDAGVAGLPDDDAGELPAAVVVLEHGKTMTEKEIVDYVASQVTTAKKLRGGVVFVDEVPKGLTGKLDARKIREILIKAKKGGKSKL
Focal adhesion kinase 1 (Homo sapiens), sequence (Q05397 whole entry, looked up): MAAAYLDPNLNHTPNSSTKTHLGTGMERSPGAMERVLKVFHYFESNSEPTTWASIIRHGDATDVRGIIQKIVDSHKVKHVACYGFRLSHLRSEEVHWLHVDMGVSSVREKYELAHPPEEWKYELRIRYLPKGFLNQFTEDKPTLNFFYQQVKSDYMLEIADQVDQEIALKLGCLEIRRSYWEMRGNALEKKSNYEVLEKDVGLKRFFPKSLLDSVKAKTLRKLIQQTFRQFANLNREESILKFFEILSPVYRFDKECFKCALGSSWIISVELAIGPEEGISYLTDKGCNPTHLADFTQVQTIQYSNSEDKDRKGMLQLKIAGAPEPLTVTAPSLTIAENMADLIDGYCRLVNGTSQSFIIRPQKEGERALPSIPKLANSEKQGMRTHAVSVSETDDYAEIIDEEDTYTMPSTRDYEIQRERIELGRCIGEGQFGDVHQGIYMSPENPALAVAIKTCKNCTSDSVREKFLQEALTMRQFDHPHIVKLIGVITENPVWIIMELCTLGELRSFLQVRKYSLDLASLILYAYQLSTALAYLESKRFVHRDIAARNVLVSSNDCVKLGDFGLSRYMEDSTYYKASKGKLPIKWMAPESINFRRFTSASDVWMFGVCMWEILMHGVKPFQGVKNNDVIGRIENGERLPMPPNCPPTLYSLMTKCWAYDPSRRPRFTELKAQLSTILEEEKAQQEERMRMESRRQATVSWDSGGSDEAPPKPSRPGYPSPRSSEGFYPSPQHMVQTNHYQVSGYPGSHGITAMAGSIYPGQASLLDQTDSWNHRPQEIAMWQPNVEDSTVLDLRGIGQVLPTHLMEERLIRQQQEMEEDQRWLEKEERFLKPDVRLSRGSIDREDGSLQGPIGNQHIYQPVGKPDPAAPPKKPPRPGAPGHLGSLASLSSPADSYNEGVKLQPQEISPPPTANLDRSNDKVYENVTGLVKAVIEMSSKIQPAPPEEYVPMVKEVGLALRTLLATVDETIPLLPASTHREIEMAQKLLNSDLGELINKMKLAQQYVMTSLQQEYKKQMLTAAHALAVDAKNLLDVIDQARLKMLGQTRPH
Fibroblast growth factor 2 (Homo sapiens), sequence (P09038 whole entry, looked up): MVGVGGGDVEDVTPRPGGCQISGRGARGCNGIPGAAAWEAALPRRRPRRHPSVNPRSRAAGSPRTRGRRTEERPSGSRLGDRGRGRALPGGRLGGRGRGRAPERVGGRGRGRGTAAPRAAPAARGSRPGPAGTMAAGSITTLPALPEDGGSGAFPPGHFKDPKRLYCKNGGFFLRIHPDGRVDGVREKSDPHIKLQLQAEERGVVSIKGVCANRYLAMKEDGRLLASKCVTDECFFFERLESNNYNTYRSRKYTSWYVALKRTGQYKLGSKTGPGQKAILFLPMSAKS

Regarding `CCOC(=O)C1=C[C@@H](C(C)(C)C)N(S(=O)(=O)c2ccc(C)cc2)[C@H]1c1ccccc1`, the composite z-score in assay [1] turned out to be 0.761; in [2], 1.16; in assay [3], 0.329; in [4], 0.706; in [5], 1.11; in assay [6], 0.136. Besides, the composite z-score was determined as 0.523 in assay [8] and 1.09 in [9]. Besides, the z-score in assay [7] is 2.21; in [10], 0.756 (inactive).
On to `COCCOC(=O)N1C(=O)[C@@]2(c3cc(C#CCNC(N)=O)ccc31)[C@H](c1ccc(OCCO)cc1)N1[C@H](c3ccccc3)[C@H](c3ccccc3)OC(=O)[C@H]1[C@@H]2C(N)=O`, for which the composite z-score came to 1.11 in assay [1]; 1.14 in [2]; 0.31 in assay [3]; 0.663 in assay [4]; 0.926 in [5]; 0.258 in assay [6]. Besides, the results for the composite z-score in assay [8] and in assay [9] were 0.43 and 0.673, respectively. For the same molecule, the z-score in assay [7] was -0.405; in assay [10] it was -1.83 (inactive).
In the case of `C=CC1c2cc(O)c(OC)cc2CCN1Cc1ccc([N+](=O)[O-])o1` (stereo not given), the composite z-score was 3 in [1]; -0.354 in assay [2]; -0.426 in assay [3]; 0.66 in assay [4]; 0.138 in assay [5]; -0.0471 in assay [6]. Besides, the figures for the composite z-score in assay [8] and in assay [9] were -0.807 and 1.39, respectively. The values for the z-score in assay [7] and in [10] were 1.3 and -1.6 (inactive), respectively.
As for `Cc1ccc(S[C@]2(C(=O)NC(C)C)CC(=O)N(C(C)C)[C@@H]2c2ccc(CO)cc2I)cc1`, the composite z-score in assay [1] is -0.893; in [2] it was -0.0049; in assay [3] it was 1.58; in [4], 0.351; in assay [5], -0.077; in [6], -0.471. The composite z-score in [8] was -0.18; in assay [9], 0.169. Further, the z-score was 1.28 in [7] and 1.11 (inactive) in assay [10].
With `C=CCNC(=O)[C@@H]1[C@H]2C(=O)O[C@H](c3ccccc3)[C@H](c3ccccc3)N2[C@H](c2ccc(O)cc2)[C@@]12C(=O)Nc1ccc(C#CCC(C(=O)OC)C(=O)OC)cc12`, the composite z-score is -0.414 in assay [1]; 1.2 in [2]; 0.267 in assay [3]; 0.0847 in assay [4]; 1.24 in assay [5]; 0.464 in assay [6]. The composite z-score was found to be 0.147 in assay [8] and 0.0307 in [9]. For the same molecule, the z-score in assay [7] was -1.22; in [10], -0.108 (inactive).
For `[N-]=[N+]=NCc1ccccc1C[C@]1(C(=O)N2CCOCC2)COC(c2ccc(OCCCO)cc2)=N1`, the composite z-score in assay [1] was 2.22; in [2], 1.19; in [3], 0.168; in assay [4], 0.695; in assay [5], 0.234; in [6] it was -0.309. Also, the figures for the composite z-score in assay [8] and in [9] were -0.346 and 1.01, respectively. Further, the z-score is 2.41 in assay [7] and -1.21 (inactive) in assay [10].
In the case of `CCOC(=O)C=Cc1ccccc1O`, the composite z-score in [1] is 0.712; in [2] it was 0.923; in [3] it was -0.0156; in assay [4] it was 0.881; in [5] it was 0.79; in assay [6], 0.292. The figures for the composite z-score in [8] and in assay [9] were 0.175 and 0.404, respectively. Besides, the z-score in assay [7] is -1.47; in [10], -0.532 (inactive).
For the molecule `C=C/C=C/[C@@H]1C(=C)CN([C@@H](Cc2ccccc2)C(=O)OC)[C@H]1[C@@H](O)Cc1ccccc1`, the composite z-score in assay [1] turned out to be 0.507; in assay [2], 1.07; in [3], 0.507; in assay [4] it was 0.807; in assay [5], 0.818; in assay [6] it was 0.227. The composite z-score was found to be 0.446 in assay [8] and 0.635 in assay [9]. Also, the z-score in assay [7] is 0.718; in assay [10], -0.053 (inactive).
For `COc1cc(C(O)C2C=CC3C(=O)N(Cc4ccccc4)C(=O)C3N2n2cnnc2)cc(OC)c1OC` (stereo not given), the composite z-score in assay [1] was 0.941; in assay [2] it was 0.869; in [3], 0.498; in assay [4] it was 0.912; in assay [5], 0.448; in assay [6], 0.405. In addition, the composite z-score in assay [8] is -0.493; in [9], 1.15. For the same molecule, the z-score is -0.417 in assay [7] and -2.17 (inactive) in assay [10].
On to `O=C1OCCC/C=C\[C@H]2OC34C=CCN(c5ccc6ccccc6c5)C(=O)[C@H]3N(CCCO)C(=O)[C@@H]4C12` (stereo not given in full), for which the composite z-score in assay [1] is 1.09; in [2] it was -0.0247; in assay [3], 0.984; in [4], -1.07; in assay [5], -0.45; in assay [6] it was -0.755. Besides, the results for the composite z-score in assay [8] and in assay [9] were -0.345 and 0.576, respectively. Further, the z-score in [7] is 0.333; in assay [10] it was -0.183 (inactive).
As for `COC(=O)[C@@]1(Cc2ccc(F)cc2)[C@H]2c3cc(C(=O)N(C)C)n(Cc4ccc(O)c(OC)c4)c3C[C@H]2CN1C(=O)c1ccccc1`, the composite z-score in [1] amounted to 1.15; in [2] it was 0.575; in assay [3] it was 0.489; in assay [4] it was 0.977; in assay [5], 0.0157; in assay [6], 0.0287. In addition, the composite z-score is -0.0615 in [8] and 0.438 in [9]. The z-score in [7] is -1.18; in [10] it was 1.08 (inactive).
As for `NC(=O)N1C(=O)C2C(C1=O)C1C=C(CCCO)C2C(C2CC2)N1Cc1cccc(OC(F)(F)F)c1` (stereo not given), the composite z-score in assay [1] is 0.589; in [2], 0.469; in assay [3], -0.0719; in assay [4], 0.948; in assay [5], 0.173; in assay [6], -0.314. Moreover, the composite z-score in [8] came to 0.341; in assay [9], 0.94. The values for the z-score in assay [7] and in [10] were 0.541 and -1.4 (inactive), respectively.
Consider `C=CCOC(=O)[C@H]1[C@@H]2C(=O)O[C@@H](c3ccccc3)[C@@H](c3ccccc3)N2[C@@H](c2ccc(OCCOC(=O)[C@H]3C[C@H]4C(=O)N[C@@H](CCCCNC(C)=O)C(=O)N4[C@H]3c3cccc(OCCO)c3)cc2)[C@]12C(=O)Nc1ccc(I)cc12`, for which the composite z-score in assay [1] came to 1.3; in assay [2], 1.15; in assay [3] it was 0.439; in assay [4] it was 0.808; in assay [5], 1.3; in assay [6], 1.68. Moreover, the composite z-score stood at 1.55 in [8] and 0.0811 in assay [9]. Moreover, the z-score in [7] was -1.46; in [10], -0.33 (inactive).
